# Laboratory results as given in PubChem BioAssay (NCATS).
# Inconclusive results are not listed. Where a structure was tested more than once in an assay, its records may differ in their call. Calls of active or inactive are those of the source. Unless noted, calls follow the shape of the dose curve; as a rule, active = well fitted curve in the direction sought with a large enough effect; inconclusive = small, poorly fitted or top-dose-only effect, or another doubt; inactive = no such curve, though single readings can be large; an effect the other way counts as inactive or inconclusive.
# Assays:
# [1] = qHTS Assay for Identification of Small Molecule Agonists for Hypoxia Response Element Signaling Pathway (AID 914; active = well fitted activation curve with a large enough effect in the signal ratio, with a control signal flat, not every such curve was filed as active; the % refers to the signal ratio; also: potency is read from the fitted curve at half-maximal effect; as to activation: % of control where 0% means no effect); details: ME-180 (cervical carcinoma) HRE-bla reporter, beta-lactamase ratio, CoCl2, 17 h; activation: stronger effect = higher value
# Summary of the method: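 qHTS titration; ME-180 HRE-bla cells; EC50 CoCl2 co-treatment, 17 h at 37 degrees Celsius; CCF4 dye, ex 405nm, em 460nm and 530nm; %Activity from ratio; AC50.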
# [2] = Confirmation and Secondary Assay for Modulators of Hemoglobin Beta Chain Splicing at IVS2 654 locus (AID 910);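 also: HeLa cells stably carrying EGFP split by mutant beta-globin IVS2-654 intron; % of control where 0% means no effect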
# Summary of the method: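 HeLa cells stably expressing EGFP interrupted by β-globin IVS2-654 intron, seeded overnight in Opti-MEM/2% FCS, then treated 2 days at 37 °C. Restored splicing read as total peak GFP intensity per well by laser scanning cytometry (488 nm excitation, 500–520 nm emission); 500 nM antisense PNA as control.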
# [3] = Confirmation and Secondary Assay for Modulators of Hemoglobin Beta Chain Splicing at IVS2 705 locus (AID 930);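 also: HeLa cells stably expressing the EGFP-705 splicing reporter; GFP fluorescence per well restored by corrected splicing of the IVS2-705 intron in EGFP; % of control where 0% means no effect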
# Summary of the method: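 Secondary splice-site specificity test uses HeLa expressing CMV-driven EGFP interrupted by IVS2-705; cells were treated 2 days at 37C with 500 nM antisense PNA as positive control.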
# [4] = target: Cytochrome P450 3A4 (Homo sapiens) (UniProt P08684); assay: qHTS Assay for Inhibitors and Substrates of Cytochrome P450 3A4 (AID 884); also: nearly all actives have a fitted effect of over 50% in size; also: potency is read from the fitted curve at half-maximal effect; as to activity change, negative = inhibition: % is scaled to controls: 0 for no effect and ±100 for the full control effect
# Chain of Cytochrome P450 3A4 (Homo sapiens) (P08684 whole entry, looked up): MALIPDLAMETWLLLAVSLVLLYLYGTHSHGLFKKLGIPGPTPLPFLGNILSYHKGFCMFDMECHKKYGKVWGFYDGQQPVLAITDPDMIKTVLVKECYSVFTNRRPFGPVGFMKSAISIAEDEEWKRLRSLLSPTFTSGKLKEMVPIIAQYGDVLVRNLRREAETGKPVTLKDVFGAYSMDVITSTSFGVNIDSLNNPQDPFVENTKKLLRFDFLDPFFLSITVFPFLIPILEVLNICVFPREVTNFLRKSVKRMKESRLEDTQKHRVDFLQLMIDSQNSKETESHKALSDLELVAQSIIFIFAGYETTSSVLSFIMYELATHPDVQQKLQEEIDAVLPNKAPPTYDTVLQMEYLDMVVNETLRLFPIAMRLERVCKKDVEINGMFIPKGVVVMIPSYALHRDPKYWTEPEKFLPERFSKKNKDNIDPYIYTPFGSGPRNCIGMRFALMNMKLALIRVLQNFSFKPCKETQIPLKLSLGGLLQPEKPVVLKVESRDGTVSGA
# Summary of the method: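 20 nM human CYP3A4 with 25 uM Luciferin-PPXE (at KM) in 200 mM KPO4, preincubated 10 min with compound; NADPH regeneration started a 60 min RT reaction. Luciferin detected by luminescence, normalized to 57 uM ketoconazole as full inhibition.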
# [5] = target: DNA dC->dU-editing enzyme APOBEC-3G (Homo sapiens) (UniProt Q9HC16); assay: qHTS for inhibitors of Vif-A3G interactions: Validation (AID 588379); also: 0% is about no effect
# Chain of DNA dC->dU-editing enzyme APOBEC-3G (Homo sapiens) (Q9HC16 whole entry, looked up): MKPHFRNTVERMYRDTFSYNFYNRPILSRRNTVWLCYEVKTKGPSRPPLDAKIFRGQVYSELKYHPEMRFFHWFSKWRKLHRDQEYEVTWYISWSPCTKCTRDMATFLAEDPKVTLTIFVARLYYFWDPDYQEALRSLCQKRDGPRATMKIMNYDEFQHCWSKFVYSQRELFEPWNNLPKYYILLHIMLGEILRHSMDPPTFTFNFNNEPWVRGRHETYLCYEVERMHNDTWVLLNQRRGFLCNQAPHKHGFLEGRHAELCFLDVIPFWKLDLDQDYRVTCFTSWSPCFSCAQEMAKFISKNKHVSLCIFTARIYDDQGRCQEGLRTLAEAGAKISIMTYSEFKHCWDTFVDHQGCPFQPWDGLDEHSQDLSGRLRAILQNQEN
# Summary of the method: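 HeLa cells stably expressing Vif and A3G-eYFP, 700 cells/well, incubated overnight at 37 deg C, then exposed to compound overnight at 37 deg C. Inhibition of Vif-mediated degradation read as increased yellow fluorescence (Ex 488/Em 500-530) by laser-scanning cytometry.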
# [6] = target: Rap guanine nucleotide exchange factor 3 (Homo sapiens) (UniProt O95398); assay: Counterscreen qHTS for antagonist of cAMP-regulated guanine nucleotide exchange factor 3 (EPAC1) (AID 1645888);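 also: fluorescence loss as bound BODIPY-GDP is released from Rap1B; % of control where 0% means no effect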
# Chain of Rap guanine nucleotide exchange factor 3 (Homo sapiens) (O95398 whole entry, looked up): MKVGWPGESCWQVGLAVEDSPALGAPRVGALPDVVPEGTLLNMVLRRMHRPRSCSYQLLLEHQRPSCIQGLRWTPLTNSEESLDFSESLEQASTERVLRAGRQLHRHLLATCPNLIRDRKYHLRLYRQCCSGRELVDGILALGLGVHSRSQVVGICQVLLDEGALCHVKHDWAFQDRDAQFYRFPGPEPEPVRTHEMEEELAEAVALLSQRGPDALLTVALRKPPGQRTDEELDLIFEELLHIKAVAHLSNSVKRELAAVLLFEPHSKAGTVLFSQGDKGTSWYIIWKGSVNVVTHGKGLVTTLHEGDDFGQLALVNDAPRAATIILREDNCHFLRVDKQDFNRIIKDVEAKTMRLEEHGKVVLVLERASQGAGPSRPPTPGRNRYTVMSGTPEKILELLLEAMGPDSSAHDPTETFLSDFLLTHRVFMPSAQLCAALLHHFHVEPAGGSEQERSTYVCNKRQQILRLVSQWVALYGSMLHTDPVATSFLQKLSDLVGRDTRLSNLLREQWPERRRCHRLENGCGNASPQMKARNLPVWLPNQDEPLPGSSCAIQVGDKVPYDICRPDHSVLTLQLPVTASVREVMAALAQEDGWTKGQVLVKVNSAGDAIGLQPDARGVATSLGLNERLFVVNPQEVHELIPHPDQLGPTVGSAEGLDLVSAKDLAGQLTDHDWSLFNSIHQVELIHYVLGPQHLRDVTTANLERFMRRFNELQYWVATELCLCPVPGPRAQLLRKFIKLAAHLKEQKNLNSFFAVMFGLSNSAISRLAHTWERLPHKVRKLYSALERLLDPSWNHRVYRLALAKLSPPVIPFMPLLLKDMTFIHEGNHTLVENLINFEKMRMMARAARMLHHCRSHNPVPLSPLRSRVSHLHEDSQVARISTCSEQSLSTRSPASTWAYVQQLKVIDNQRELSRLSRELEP
# Summary of the method: (§1)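 Rap1B–BODIPY-GDP (250 nM) with 50 uM GDP; compounds pin-transferred to 9.74 nM–152 uM final (activator) or from 7.32 nM upwards (inhibitor). Fluorescence Ex/Em 480/540 nm read at 5 and 30 min, then after adding cAMP or buffer, at room temperature.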
# [7] = target: Rap guanine nucleotide exchange factor 3 (Homo sapiens) (UniProt O95398); assay: Counterscreen qHTS for agonist of cAMP-regulated guanine nucleotide exchange factor 3 (EPAC1) (AID 1645889); also: % of control where 0% means no effect; nearly all actives have a fitted effect of over 40% in size
# Summary of the method: as §1
# [8] = target: Cytochrome P450 2C19 (Homo sapiens) (UniProt P33261); assay: qHTS Assay for Inhibitors and Substrates of Cytochrome P450 2C19 (AID 899); also: nearly all actives have a fitted effect of over 60% in size; also: potency is read from the fitted curve at half-maximal effect
# Chain of Cytochrome P450 2C19 (Homo sapiens) (P33261 whole entry, looked up): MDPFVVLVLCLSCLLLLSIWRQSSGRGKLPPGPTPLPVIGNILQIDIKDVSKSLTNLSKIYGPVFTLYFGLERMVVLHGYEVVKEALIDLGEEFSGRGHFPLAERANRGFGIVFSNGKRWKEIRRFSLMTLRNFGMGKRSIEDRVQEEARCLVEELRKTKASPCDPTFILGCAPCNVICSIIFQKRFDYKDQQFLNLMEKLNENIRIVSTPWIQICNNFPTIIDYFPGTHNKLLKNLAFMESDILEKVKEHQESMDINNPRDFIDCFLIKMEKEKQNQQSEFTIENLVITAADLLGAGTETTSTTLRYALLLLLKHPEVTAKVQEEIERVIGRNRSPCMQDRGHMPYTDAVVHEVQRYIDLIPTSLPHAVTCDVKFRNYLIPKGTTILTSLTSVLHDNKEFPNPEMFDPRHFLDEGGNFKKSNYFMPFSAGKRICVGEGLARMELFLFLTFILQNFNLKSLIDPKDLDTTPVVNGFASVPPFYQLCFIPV
# Summary of the method: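 Signal comes from luciferase acting on luciferin released by CYP2C19-mediated hydroxylation of Luciferin-H EGE, 10uM (KM). Assay mix: 5nM enzyme, 50mM KPO4; 60 min at 37C with NADPH regeneration. Data normalized against 57uM ketoconazole.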
# [9] = target: Cytochrome P450 2C9 (Homo sapiens) (UniProt P11712); assay: qHTS Assay for Inhibitors and Substrates of Cytochrome P450 2C9 (AID 883); also: nearly all actives have a fitted effect of over 60% in size; also: potency is read from the fitted curve at half-maximal effect; as to activity change, negative = inhibition: % is scaled to controls: 0 for no effect and ±100 for the full control effect
# Chain of Cytochrome P450 2C9 (Homo sapiens) (P11712 whole entry, looked up): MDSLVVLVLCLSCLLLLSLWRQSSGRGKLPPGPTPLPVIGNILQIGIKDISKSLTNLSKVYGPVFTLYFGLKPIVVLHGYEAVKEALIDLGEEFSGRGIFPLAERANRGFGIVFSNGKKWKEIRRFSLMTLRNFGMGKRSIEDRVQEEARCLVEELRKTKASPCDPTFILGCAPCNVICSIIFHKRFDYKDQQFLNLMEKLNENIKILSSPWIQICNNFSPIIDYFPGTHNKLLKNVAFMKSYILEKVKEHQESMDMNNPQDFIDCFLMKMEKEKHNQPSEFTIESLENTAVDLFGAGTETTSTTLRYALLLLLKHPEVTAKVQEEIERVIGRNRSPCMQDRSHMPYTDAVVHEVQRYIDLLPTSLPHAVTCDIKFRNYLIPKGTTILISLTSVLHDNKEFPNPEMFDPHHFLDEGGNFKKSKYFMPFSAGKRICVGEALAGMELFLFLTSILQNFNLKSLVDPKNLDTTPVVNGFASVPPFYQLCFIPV
# Summary of the method: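 Signal: luciferase luminescence reporting luciferin produced by CYP2C9. Conditions: 10nM enzyme, Luciferin-H 100uM at KM, 25mM KPO4, 37C, 60 min NADPH-driven reaction. Reference: 57uM sulphaphenazole as 100% inhibition.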
# [10] = target: Cytochrome P450 2D6 (Homo sapiens) (UniProt P10635); assay: qHTS Assay for Inhibitors and Substrates of Cytochrome P450 2D6 (AID 891); also: nearly all actives have a fitted effect of over 60% in size; also: potency is read from the fitted curve at half-maximal effect
# Chain of Cytochrome P450 2D6 (Homo sapiens) (P10635 whole entry, looked up): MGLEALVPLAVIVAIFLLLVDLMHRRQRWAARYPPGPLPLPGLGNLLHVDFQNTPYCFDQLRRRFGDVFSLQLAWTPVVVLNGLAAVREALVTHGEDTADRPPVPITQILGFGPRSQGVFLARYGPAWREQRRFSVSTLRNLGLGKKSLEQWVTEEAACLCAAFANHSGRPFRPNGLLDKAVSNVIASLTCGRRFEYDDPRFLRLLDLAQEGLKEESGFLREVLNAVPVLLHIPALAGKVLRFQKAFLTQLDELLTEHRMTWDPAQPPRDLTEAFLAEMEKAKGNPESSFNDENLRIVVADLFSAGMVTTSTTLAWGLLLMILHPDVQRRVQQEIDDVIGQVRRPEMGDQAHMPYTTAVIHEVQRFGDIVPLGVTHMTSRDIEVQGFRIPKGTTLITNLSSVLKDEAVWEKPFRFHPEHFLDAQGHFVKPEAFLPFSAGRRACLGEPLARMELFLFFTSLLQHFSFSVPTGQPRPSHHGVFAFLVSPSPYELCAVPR
# Summary of the method: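 Human CYP2D6 (5 nM) with 30 uM Luciferin-ME EGE (at Km) in 100 mM KPO4, compound preincubated 10 min, then NADPH regeneration system for 60 min at room temperature. Luciferin read by luminescence; normalized to 1.43 uM quinidine.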
# [11] = target: Catechol O-methyltransferase (Homo sapiens) (UniProt P21964); assay: Confirmatory Screen for Target Class Profiling of Small Molecule Inhibitors of Methyltransferases (AID 1745852); details: MTase-Glo luminescence, SAH detection, recombinant enzyme; measured here: COMT max response; stronger effect = lower value; as to activity change, negative = inhibition: % is scaled to controls: 0 for no effect and ±100 for the full control effect
# Chain of Catechol O-methyltransferase (Homo sapiens) (P21964 whole entry, looked up): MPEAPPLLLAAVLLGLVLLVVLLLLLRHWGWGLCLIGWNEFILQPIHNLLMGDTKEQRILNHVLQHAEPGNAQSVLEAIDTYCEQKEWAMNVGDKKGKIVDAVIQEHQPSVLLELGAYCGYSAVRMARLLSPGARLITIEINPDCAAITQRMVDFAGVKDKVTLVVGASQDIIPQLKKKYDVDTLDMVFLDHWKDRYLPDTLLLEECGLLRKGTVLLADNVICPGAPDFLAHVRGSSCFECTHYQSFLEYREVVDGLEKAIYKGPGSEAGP
# [12] = target: Guanidinoacetate N-methyltransferase (Homo sapiens) (UniProt Q14353); assay: as above; details: MTase-Glo luminescence, SAH detection, recombinant enzyme; at 57.3 µM (top of the series)
# [13] = target: Nicotinamide N-methyltransferase (Homo sapiens) (UniProt P40261); assay: as above; details: MTase-Glo luminescence, SAH detection, recombinant enzyme; measured here: NNMT max response; stronger effect = lower value
# Chain of Nicotinamide N-methyltransferase (Homo sapiens) (P40261 whole entry, looked up): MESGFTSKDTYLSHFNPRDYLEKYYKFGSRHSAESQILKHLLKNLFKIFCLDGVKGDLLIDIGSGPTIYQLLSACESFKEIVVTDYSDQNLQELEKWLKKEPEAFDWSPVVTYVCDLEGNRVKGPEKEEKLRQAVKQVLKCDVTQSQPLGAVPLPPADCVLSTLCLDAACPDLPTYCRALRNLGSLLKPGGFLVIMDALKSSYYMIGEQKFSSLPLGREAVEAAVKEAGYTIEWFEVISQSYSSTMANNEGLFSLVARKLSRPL
# [14] = target: Phenylethanolamine N-methyltransferase (Homo sapiens) (UniProt P11086); assay: as above; details: MTase-Glo luminescence, SAH detection, recombinant enzyme; measured here: PNMT max response; stronger effect = lower value
# Chain of Phenylethanolamine N-methyltransferase (Homo sapiens) (P11086 whole entry, looked up): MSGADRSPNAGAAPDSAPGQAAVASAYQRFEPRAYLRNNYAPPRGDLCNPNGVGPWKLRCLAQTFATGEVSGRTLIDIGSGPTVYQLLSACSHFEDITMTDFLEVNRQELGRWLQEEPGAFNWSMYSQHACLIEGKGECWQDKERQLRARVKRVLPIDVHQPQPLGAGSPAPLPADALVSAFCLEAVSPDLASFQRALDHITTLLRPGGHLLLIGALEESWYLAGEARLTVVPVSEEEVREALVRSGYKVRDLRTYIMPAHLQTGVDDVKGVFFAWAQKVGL
# [15] = NCATS anti-infectives library activity on HEK293 viability as a counter-qHTS vs the C. elegans viability qHTS (AID 1745854);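 also: HEK293 cells exposed to compounds for 24 hr before the viability read; % is scaled to controls: 0 for no effect and ±100 for the full control effect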
# Summary of the method: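 HEK293 cells (1,500/well) exposed 24 hr at 37C to 1:5 titrations, up to 41.7 uM final; counter-screen to a C. elegans viability qHTS. Viability by CellTiter-Glo luminescence after 10 min at room temperature; digitonin as control.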
# [16] = NCATS anti-infectives library activity on the primary C. elegans qHTS viability assay (AID 1745855; calls by dose curve; also: potency is read from the fitted curve at half-maximal effect); details: C. elegans worm area imaging, day 7
# Summary of the method: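 Viability read-out is GFP fluorescence of PE254-GFP-FLuc C. elegans, measured by laser cytometry (488 nm) at day 0, 3 and 7. Ten L1 worms per well were incubated 7 days at 21 °C with compounds and bacterial capsules in S medium.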
smiles,measurement,setting,value
COc1ccc(-n2c(=O)c(-c3ccc(Cl)cc3)nc3cnc(N(C)C)nc32)cc1,Potency,[1],3.16 µM (active)
O=C1C=C(O)c2ccccc2C1=O,Potency,[2],inactive
COc1cccc(-c2ccc3ncnc(NCc4ccccc4OC)c3c2)c1,Potency,[2],inactive
same,outcome,[3],inactive
COC(=O)N1CCC2(CC1)CCN(c1cccc(-c3ccccc3)c1)CC2,Potency,[4],inactive
Clc1cccc2c1CN(C1=NCCN1)C2,outcome,[5],inactive
CCCCCc1c2c(cc(O)c1C(=O)O)OC(=O)c1cc(C(=O)CCCC)c(OC)cc1O2,outcome,[6],inactive
same,outcome,[7],inactive
COc1ccccc1CNc1nc(-c2ccc3c(c2)OCO3)nc2ccccc12,Potency,[8],3.16 µM (active)
O=c1c(-c2cc(F)cc(F)c2)nc2cncnc2n1Cc1ccccc1Cl,Potency,[9],3.98 µM (active)
same,Potency,[8],1.58 µM (active)
N#CCCn1c(=O)c(-c2cccs2)nc2cnc(N3CCOCC3)nc21,activation,[1],21.6% (inactive)
Cn1cccc1C(=O)N1CCC2(CC1)CN(c1cccc(-c3ccccc3)c1)C2,Potency,[9],inactive
same,Potency,[4],inactive
Cc1ccccc1-c1nc(N(C)Cc2ccco2)c2ccccc2n1,Potency,[10],3.16 µM (active)
CS(=O)(=O)c1ccc(Cn2c3c(c4cc(F)cc(F)c42)CCC[C@H]3CC(=O)O)cc1,Potency,[9],inactive
same,outcome,[5],inactive
O=c1c(-c2ccc(F)c(F)c2)nc2cncnc2n1Cc1ccccc1Cl,Potency,[9],5.01 µM (active)
same,Potency,[8],6.31 µM (active)
COc1cc(/C=C\c2ccc(OC)cc2OC)cc(OC)c1,Potency,[8],inactive
same,outcome,[5],inactive
CN(C)c1ncc2nc(CCc3ccccc3)c(=O)n(Cc3ccc(F)cc3)c2n1,Potency,[8],0.794 µM (active)
CCCCCCCCCCCCCC(=O)O[C@H](CC(=O)O)C[N+](C)(C)C,outcome,[5],inactive
Cc1cc(OC(=O)c2c(C)cc(O)cc2O)cc(O)c1C(=O)O,Potency,[4],12.6 µM (active)
same,Potency,[2],inactive
same,outcome,[3],inactive
Cn1cccc1C(=O)N1CCC2(CCCN(c3cccc(-c4ccccc4)c3)C2)CC1,Potency,[9],3.98 µM (active)
O=C(c1cnccn1)N1CCC2(CC1)CN(c1ccccn1)C2,Potency,[4],inactive
COc1ccc(CNc2ncncc2-c2ccccc2C)c(OC)c1,Potency,[4],0.398 µM (active)
same,Potency,[8],1.58 µM (active)
N[C@H](C(=O)O)c1ccc(O)c(C(=O)O)c1,Potency,[8],inactive
same,outcome,[5],inactive
CS(=O)(=O)Nc1cccc(-c2ccc3ncnc(Nc4ccc(F)cc4)c3c2)c1,Potency,[2],inactive
O=c1c(-c2ccc(Cl)cc2)nc2cncnc2n1Cc1ccccc1Cl,Potency,[8],3.98 µM (active)
COc1cc(C)c2c(c1C=O)Oc1c(c(C)c(O)c3c1C(O)OC3=O)OC2=O (stereo not drawn),Potency,[4],12.6 µM (active)
O=C(c1cccc(F)c1)N1CCC2(CCCN(c3cccc(-c4ccccc4)c3)C2)CC1,Potency,[8],7.94 µM (active)
COc1ccc(CNc2cc(-c3ccccc3C)ncn2)c(OC)c1,activation,[1],2.85% (inactive)
COc1ccc(CNc2ncnc3ccc(-c4c(C)noc4C)cc23)c(OC)c1,Potency,[4],3.16 µM (active)
same,Potency,[1],2 µM (active)
CN(C)c1ncc2nc(-c3cc(F)cc(F)c3)c(=O)n(Cc3cccs3)c2n1,Potency,[8],inactive
same,Potency,[1],0.126 µM (active)
COc1cccc(Cn2c(=O)c(-c3ccc(F)cc3)nc3cnc(N4CCOCC4)nc32)c1,Potency,[8],inactive
same,Potency,[1],3.16 µM (active)
COC(=O)C1=C(C)NC(C)=C(C(=O)OCCSc2ccccc2)[C@@H]1C,Potency,[9],3.16 µM (active)
same,Potency,[8],0.199 µM (active)
same,outcome,[5],inactive
O=C(CCCCCN1C(=O)c2cccc3cccc(c23)C1=O)NO,activity,[11],0.323%
same,"activity change, negative = inhibition",[12],0.722%
same,activity,[13],-12.3%
same,activity,[14],-6.54%
COc1ccc(C(=O)N2CCC[C@@]3(CCN(Cc4cc(C(F)(F)F)cc(C(F)(F)F)c4)C3)C2)cc1,Potency,[4],3.16 µM (active)
N#C/C(=C\c1ccc(O)c(O)c1)C(=O)OCCc1cccs1,Potency,[8],6.31 µM (active)
same,outcome,[5],inactive
CN(C)c1ncc2nc(-c3cccs3)c(=O)n(C3CC3)c2n1,Potency,[1],3.98 µM (active)
c1csc(CNc2ccnc(-c3ccc4c(c3)OCO4)n2)c1,Potency,[10],0.501 µM (active)
same,Potency,[8],5.01 µM (active)
COc1c(O)cc2oc3cc(O)c(CC=C(C)C)c(O)c3c(=O)c2c1CC=C(C)C,Potency,[9],5.01 µM (active)
same,Potency,[4],inactive
same,Potency,[10],31.6 µM (active)
same,Potency,[8],10 µM (active)
same,Potency,[2],inactive
same,outcome,[5],inactive
same,outcome,[15],inactive
same,Potency,[16],6.48 µM (active)
COc1cccc(-c2nccc(NCc3cccs3)n2)c1,Potency,[4],5.01 µM (active)
same,Potency,[10],0.316 µM (active)
COCCn1c(=O)c(-c2cc(F)cc(F)c2)nc2cnc(Nc3cccc(OC)c3)nc21,Potency,[4],7.94 µM (active)
COc1cccc(-c2cc(NCc3ccc(OC)cc3OC)ncn2)c1,Potency,[4],2.51 µM (active)
same,Potency,[8],5.01 µM (active)
same,activation,[1],1.95% (inactive)
Cc1c(CC(C)(C)C(=O)O)n(Cc2ccc(Cl)cc2)c2ccc(F)cc12,Potency,[9],0.501 µM (active)
same,Potency,[10],inactive
same,Potency,[8],316 nM (active) and inactive
same,outcome,[5],inactive
COc1ccccc1CNc1nc(-c2cccc(C#N)c2)nc2ccccc12,Potency,[8],3.98 µM (active)
COc1ccc(CNc2nc(-c3ccc4c(c3)OCO4)nc3ccccc23)c(OC)c1,Potency,[4],1.26 µM (active)
same,Potency,[8],7.94 µM (active)
COc1ccc(CNc2ccnc(-c3cccc(C#N)c3)n2)c(OC)c1,Potency,[4],2 µM (active)
same,Potency,[8],3.98 µM (active)
same,activation,[1],-5.53% (inactive)
CN(C)c1ncnc2ccc(-c3ccccc3C(F)(F)F)cc12,Potency,[8],3.98 µM (active)
c1ccc(CNc2ccnc(-c3ccc4c(c3)OCO4)n2)cc1,Potency,[10],1.58 µM (active)
same,Potency,[8],2 µM (active)
same,Potency,[2],inactive
same,outcome,[3],inactive
COc1ncc2nc(-c3cn(C)c4ccccc34)c(=O)n(CCC#N)c2n1,Potency,[4],6.31 µM (active)
CN(C)C(=O)c1ccc(-c2cncnc2NCc2ccccc2)cc1,Potency,[4],2.51 µM (active)
c1ccc(CNc2ncncc2-c2cccnc2)cc1,Potency,[4],1.26 µM (active)
O=c1c(-c2ccccc2)nc2cnc(Oc3cccc(Cl)c3)nc2n1C1CC1,Potency,[9],0.251 µM (active)
Cc1cccc(CNc2ncncc2-c2cccnc2)c1,Potency,[4],0.631 µM (active)
Cc1cnc(CNc2cc(-c3ccccc3C(F)(F)F)ncn2)cn1,"activity change, negative = inhibition",[9],49.4% [at 2.29 µM] (inactive)
same,Potency,[4],inactive
same,activation,[1],4.59% (inactive)
FC(F)(F)c1ccccc1-c1cncnc1NCc1cccnc1,Potency,[4],0.631 µM (active)
same,Potency,[8],2.51 µM (active)
COc1ccc(CNc2cc(-c3cccnc3)ncn2)c(OC)c1,Potency,[4],1.58 µM (active)
Cc1ccccc1-c1cncnc1NCc1cccnc1,Potency,[4],0.631 µM (active)
same,Potency,[8],0.398 µM (active)
CNc1ncncc1-c1ccccc1C,Potency,[4],0.631 µM (active)
COCCn1c(=O)c(-c2cccc(C#N)c2)nc2cnc(Oc3ccc(OC)cc3)nc21,Potency,[4],2.51 µM (active)
O=c1c(-c2cc(F)cc(F)c2)nc2cncnc2n1C1CC1,Potency,[9],inactive
CNc1nc(-c2cccnc2)nc2ccccc12,"activity change, negative = inhibition",[9],82.3% [at 2.29 µM] (inactive)
same,Potency,[4],6.31 µM (active)
NC(=O)c1ccccc1-c1nc(-n2ccnc2)c2ccccc2n1,Potency,[4],3.98 µM (active)
Cc1cccc(CNc2ncncc2-c2ccc(C(=O)N(C)C)cc2)c1,Potency,[4],0.631 µM (active)
c1cc(NC2CC2)nc(-c2ccoc2)n1,Potency,[4],5.01 µM (active)
N#Cc1cccc(-c2nccc(-n3ccnc3)n2)c1,Potency,[8],7.94 µM (active)
COc1ccc(Oc2ncc3ncc(=O)n(C4CC4)c3n2)cc1,activation,[1],-9.06% (inactive)
